Whole data set: some 5,800 sequences, median “enrichment r” near 0.68, cut for the highest 2% near 11. The full list was thinned out, with the highest values kept by preference.
T1: UNK ZnF1-6 (called full-length) (human, UniProt Q9C0B0 30-357)
T1 sequence: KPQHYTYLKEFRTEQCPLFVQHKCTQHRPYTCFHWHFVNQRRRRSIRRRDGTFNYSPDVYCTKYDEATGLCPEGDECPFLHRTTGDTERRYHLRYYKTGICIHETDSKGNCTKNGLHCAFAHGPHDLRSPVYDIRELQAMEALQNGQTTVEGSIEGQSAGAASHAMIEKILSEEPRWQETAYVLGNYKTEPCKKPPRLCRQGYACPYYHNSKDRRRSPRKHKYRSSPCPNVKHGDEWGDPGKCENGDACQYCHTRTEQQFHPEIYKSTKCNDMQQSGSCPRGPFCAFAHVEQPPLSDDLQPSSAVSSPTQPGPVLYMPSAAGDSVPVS

B1: chr8:73046310:73046411:+|3pUTR|ENSG00000147601|msi1|FALSE|unique (ssRNA)
RNA: GGGAGUUCUACAGUCCGACGAUCUUGUAUUCUUUAAGAACCUUAUUUUGAUAAAAUGUAAAUUUGUUGAACCCUGCCACAUUUAGUAUCCCCACCCCCAAAUCCUGUUCCAAUGAAAAAAUUAAAACCUGAUACGAAAAAAAACAACAGAGGAUUGAGCAUCA
B2: chr2:96301550:96301651:-|CDS|ENSG00000144028|msi1|FALSE|unique (ssRNA)
RNA: GGGAGUUCUACAGUCCGACGAUCAAGGCGAAAGGAGAUUGACCUGCUGCUGGGUCAAACAGAUGAUACCAGAUACCAUGUGCUAGUGAACCUGGGCAAAAAGAUCACAGACUAUGGUGGAGAUAAGGAAAUCCAAAAUAUGGGCAACAGAGGAUUGAGCAUCA
B3: chr7:76302746:76302847:+|CDS|ENSG00000106211|unk|total|mutant (ssRNA)
RNA: GGGAGUUCUACAGUCCGACGAUCGUCCCCUUCUCGCUCCUGCGGGGCCCCAGCUGGGACCCCUUCCGCGACUGGUACCCGCACCGCCGCCUCUUCGACCAGGCCUUCGGGCUGCCCCGGCUGCCGGAGGAGUGGUCGCAGUGGCAACAGAGGAUUGAGCAUCA
B4: chr7:56101660:56101848:-|3pUTR|ENSG00000106153|msi1|total|mutant (ssRNA)
RNA: GGGAGUUCUACAGUCCGACGAUCUGGAGAGAUGGAAAAUCAGCUCUCAUAACUAAGUUAAUUCCGUAUAAAAACCGAAUUGACCGUGAGGGUAUAAAGUGUAACCAUCAGUUAAACCUCUCCUGUCAUUCCUGGCUUCCUUGCCAACAGAGGAUUGAGCAUCA
B5: chr11:2928445:2928542:-|3pUTR|ENSG00000181649|msi1_unk|FALSE|overlapping (ssRNA)
RNA: GGGAGUUCUACAGUCCGACGAUCAUUGGACUAUCUAAUAUCUAUGUAUUUAUUUCGCUGGUUCUUUGUAGUCACAUAUUUUAUAGUCUUAAUAUCUUGUUUUUGCAUCACUGUGCCCAUUGCAAAUAAAUCACUUGGCCAGUUCAACAGAGGAUUGAGCAUCA
B6: ENSG00000070961:be:win_1401|CDS|ENSG00000070961|bound_else_gene|NA|bound_elsewhere_windowed (ssRNA)
RNA: GGGAGUUCUACAGUCCGACGAUCAAAUGCUACAGCUAUUUGUUCAGAUAAAACAGGAACUUUGACAAUGAACAGAAUGACAGUCGUUCAAGCUUACAUAAAUGAAAAACAUUAUAAAAAGGUUCCUGAACCAGAAGCUAUUCCCAACAGAGGAUUGAGCAUCA
B7: chr1:52238154:52238269:+|CDS|ENSG00000157077|unk|total|mutant (ssRNA)
RNA: GGGAGUUCUACAGUCCGACGAUCUCUGACCGUCCCGCCAGUGUCUGUUCCCCUUCACAAUUAAAGGAUGACGGAAGUACCGGCCGAGACCCCUCCAUGUCUGCGAUUACAAGUUUAACGGUUGAUUCAGUAAUCUCAUCCCAGCAACAGAGGAUUGAGCAUCA
B8: chr2:88557131:88557241:-|3pUTR|ENSG00000172071|msi1|total|mutant (ssRNA)
RNA: GGGAGUUCUACAGUCCGACGAUCGAGGACAAGCCGCACAAACUGUAUAACGGUUUAUGUCCGCCGUUUUACCGUCCUAUUUGCCGCAUUCAACCGCUUUAUUCCUCCGAUGGUUCCCGGGUGGGUUUACAGCUUUUUGUACUUCAACAGAGGAUUGAGCAUCA
B9: chr5:43486917:43487111:-|CDS|ENSG00000172244|control|control|control (ssRNA)
RNA: GGGAGUUCUACAGUCCGACGAUCUUAUAAACCAGGAUCUUCAGAAACCUUGCUAGGAGAAGUUAAUGAAAAUAGAGUAUCAAUAGCAUUGAAAAAAACCUCUGAAAUCCUUCACGAUAUUGACUGUCUUCUAUCAAACUCUAACAACAGAGGAUUGAGCAUCA
B10: ENSG00000112365:stop:overlap|stop_codon|ENSG00000112365|stop_codon|NA|stop_codon (ssRNA)
RNA: GGGAGUUCUACAGUCCGACGAUCUCUACACACUGGCAAGAAGCCUUUCUCCUGCCCUGAGUGUAACUUACAGUUUGCUCGCUUAGACAACUUGAAGGCUCACUUGAAAAUUCAUAGCAAGGAGAAGCAUGCUUCAGAUGCCAGCAACAGAGGAUUGAGCAUCA
B11: chr10:30820206:30820444:-|three_prime_utr|ENSG00000183621|control|control|control (ssRNA)
RNA: GGGAGUUCUACAGUCCGACGAUCCUUAUCUAAUCUCCAAAUGAAGAAUGGGCCCAUCUGACAUAUCCUAUGAGCACAAAGCUUAGGGGACUCUUCACCGAAACCUAGACAAAUAUUUGAAUGCAUUUUUUUUUUUUUUUUUUGCAACAGAGGAUUGAGCAUCA
B12: ENSG00000107863:be:win_3701|CDS|ENSG00000107863|bound_else_gene|NA|bound_elsewhere_windowed (ssRNA)
RNA: GGGAGUUCUACAGUCCGACGAUCUCUUCACAAAUGAUAAAUAUGCUGAUUUUAUUGAAGCCAAUCGUAAAGAAGAUCCUCUAGAUCGUCUGAAAACAUUAAAAAGACUAAUUCACGAUUUGCCUGAACAUCAUUAUGAAACACCAACAGAGGAUUGAGCAUCA
B13: ENSG00000066933:stop:overlap|stop_codon|ENSG00000066933|stop_codon|NA|stop_codon (ssRNA)
RNA: GGGAGUUCUACAGUCCGACGAUCAUAGCUCAGAGAAUUUGAAUAUGGAGUCUGAAUAUGCUAUCUCUGAGAAAUCAGAAGCUUAGCCCUUAGCUCCCUGAAGACAGCUGGCAAGUCUGAACCUUCCAGCAAGUUGCGAAAGCACAACAGAGGAUUGAGCAUCA
B14: chr8:65707876:65707977:+|CDS|ENSG00000066855|unk|FALSE|unique (ssRNA)
RNA: GGGAGUUCUACAGUCCGACGAUCCCUGCUGCCCUCAUAGCAGAGGCUCUGAAAAAGAAAUUUGCUUAUCGGUAUCGAAGUGAUAGCCAAGAUGAAGUUGAAAAAGGAAUUCCAAAGUCUGAAUCAGAGGCCACCUCAGAGAGACAACAGAGGAUUGAGCAUCA

The binders below were run against T1, UNK ZnF1-6 (called full-length) (assay: nsRBNS (natural sequence RNA bind-n-seq); RBNS binding buffer (assumed for nsRBNS): 25 mM Tris pH 7.5, 150 mM KCl, 3 mM MgCl2, 0.01% Triton X-100, 500 ug/ml BSA, 20 U/ml SUPERase-In, 4 C; UNK is unkempt and MSI1 is Musashi-1; names of the RNAs are library labels; protein concentration not given here; high values mean tight binding).

| Binder | binding signal [enrichment R] |
| --- | --- |
| B1 | 2.26 |
| B2 | 0.578 |
| B3 | 2.16 |
| B4 | 0.253 |
| B5 | 5.74 |
| B6 | 0.274 |
| B7 | 0.482 |
| B8 | 0.471 |
| B9 | 0.69 |
| B10 | 0.948 |
| B11 | 27.7 |
| B12 | 0.382 |
| B13 | 15.4 |
| B14 | 0.424 |
